# Key:
# Assay in all cases: DAPPL (digital affinity profiling via proximity ligation, sequencing); 10 mM Tris-HCl pH 7.5, 50 mM NaCl, 1 mM DTT, 4% glycerol, room temperature, 30 min; GST-TFs on glutathione beads, 16-mer random dsDNA library, 0.1% formaldehyde crosslink after washing; high values mean tight binding
# FEV = target: T1, FEV (Homo sapiens, UniProt Q99581 1-238); conditions: protein: recombinant; tags: N-terminal GST; dsDNA, one strand shown
# T1 sequence: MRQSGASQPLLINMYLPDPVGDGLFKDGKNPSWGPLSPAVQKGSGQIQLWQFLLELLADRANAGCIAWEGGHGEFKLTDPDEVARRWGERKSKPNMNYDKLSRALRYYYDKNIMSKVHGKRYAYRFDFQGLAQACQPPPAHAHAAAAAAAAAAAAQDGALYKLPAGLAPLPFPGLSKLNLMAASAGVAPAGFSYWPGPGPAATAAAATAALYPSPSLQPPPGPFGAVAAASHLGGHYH
# Method in brief: (§1)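 Pools were built from human transcription factors expressed in yeast as GST fusions, captured on glutathione beads and DNA-barcoded, along with a tag-only sample. Incubation with 200 nmole of a 16-mer random double-stranded DNA library lasted 30 min at room temperature in Tris/NaCl/DTT/glycerol buffer, and was followed by washing, 0.1% formaldehyde crosslinking, proximity ligation, PCR amplification and Illumina NextSeq500 sequencing. Binding signal is the quotient of each hexamer's read frequency for a factor and its frequency for the tag-only sample.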
# ETV5 = ETV5 (Homo sapiens, UniProt P41161 1-510); conditions: protein: recombinant; tags: N-terminal GST; dsDNA, one strand shown
# Chain of ETV5 (P41161 whole entry): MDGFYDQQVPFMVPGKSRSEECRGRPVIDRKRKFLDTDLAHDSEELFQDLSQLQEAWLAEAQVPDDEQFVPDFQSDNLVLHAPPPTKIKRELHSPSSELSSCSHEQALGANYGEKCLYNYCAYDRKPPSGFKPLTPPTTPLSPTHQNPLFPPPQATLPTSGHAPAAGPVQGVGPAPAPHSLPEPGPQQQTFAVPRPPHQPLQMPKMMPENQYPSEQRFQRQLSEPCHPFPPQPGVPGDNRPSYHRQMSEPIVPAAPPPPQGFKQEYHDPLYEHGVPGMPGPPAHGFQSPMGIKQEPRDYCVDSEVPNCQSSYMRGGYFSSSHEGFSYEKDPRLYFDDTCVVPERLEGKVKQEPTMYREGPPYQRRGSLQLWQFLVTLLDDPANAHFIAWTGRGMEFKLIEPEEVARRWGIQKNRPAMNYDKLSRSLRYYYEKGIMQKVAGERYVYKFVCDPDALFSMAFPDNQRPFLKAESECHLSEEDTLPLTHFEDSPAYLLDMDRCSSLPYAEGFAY
# Method in brief: as §1
# HSF1 = HSF1 (Homo sapiens, UniProt Q00613 1-529); conditions: protein: recombinant; tags: N-terminal GST; chain copies: 3; dsDNA, one strand shown
# Chain of HSF1 (Q00613 whole entry): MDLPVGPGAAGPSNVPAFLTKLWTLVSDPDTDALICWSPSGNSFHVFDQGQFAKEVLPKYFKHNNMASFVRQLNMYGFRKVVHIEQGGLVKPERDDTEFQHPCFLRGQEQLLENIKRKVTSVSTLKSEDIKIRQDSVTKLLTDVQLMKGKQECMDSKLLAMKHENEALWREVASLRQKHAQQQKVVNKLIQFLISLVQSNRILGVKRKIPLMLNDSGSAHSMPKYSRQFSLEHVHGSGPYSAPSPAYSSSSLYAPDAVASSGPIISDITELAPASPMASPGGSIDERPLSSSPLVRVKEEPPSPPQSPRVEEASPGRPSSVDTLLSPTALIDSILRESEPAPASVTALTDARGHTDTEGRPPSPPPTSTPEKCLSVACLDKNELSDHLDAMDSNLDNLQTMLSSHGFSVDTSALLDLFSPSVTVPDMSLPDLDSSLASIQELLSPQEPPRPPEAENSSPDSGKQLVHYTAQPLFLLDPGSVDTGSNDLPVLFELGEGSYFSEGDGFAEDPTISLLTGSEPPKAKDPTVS
# Method in brief: as §1
# SPIC = target: T2, SPIC (Homo sapiens, UniProt Q8N5J4 1-248); conditions: protein: recombinant; tags: N-terminal GST; dsDNA, one strand shown
# T2 sequence: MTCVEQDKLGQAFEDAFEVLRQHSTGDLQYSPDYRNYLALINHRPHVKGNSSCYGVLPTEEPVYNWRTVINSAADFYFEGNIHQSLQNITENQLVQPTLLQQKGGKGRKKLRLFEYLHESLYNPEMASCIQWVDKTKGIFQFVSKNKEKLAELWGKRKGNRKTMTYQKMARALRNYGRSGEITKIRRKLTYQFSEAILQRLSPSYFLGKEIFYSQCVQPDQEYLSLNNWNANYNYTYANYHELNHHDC
# Method in brief: as §1
# ELF4 = ELF4 (Homo sapiens, UniProt Q99607 1-663); conditions: protein: recombinant; tags: N-terminal GST; dsDNA, one strand shown
# Chain of ELF4 (Q99607 whole entry): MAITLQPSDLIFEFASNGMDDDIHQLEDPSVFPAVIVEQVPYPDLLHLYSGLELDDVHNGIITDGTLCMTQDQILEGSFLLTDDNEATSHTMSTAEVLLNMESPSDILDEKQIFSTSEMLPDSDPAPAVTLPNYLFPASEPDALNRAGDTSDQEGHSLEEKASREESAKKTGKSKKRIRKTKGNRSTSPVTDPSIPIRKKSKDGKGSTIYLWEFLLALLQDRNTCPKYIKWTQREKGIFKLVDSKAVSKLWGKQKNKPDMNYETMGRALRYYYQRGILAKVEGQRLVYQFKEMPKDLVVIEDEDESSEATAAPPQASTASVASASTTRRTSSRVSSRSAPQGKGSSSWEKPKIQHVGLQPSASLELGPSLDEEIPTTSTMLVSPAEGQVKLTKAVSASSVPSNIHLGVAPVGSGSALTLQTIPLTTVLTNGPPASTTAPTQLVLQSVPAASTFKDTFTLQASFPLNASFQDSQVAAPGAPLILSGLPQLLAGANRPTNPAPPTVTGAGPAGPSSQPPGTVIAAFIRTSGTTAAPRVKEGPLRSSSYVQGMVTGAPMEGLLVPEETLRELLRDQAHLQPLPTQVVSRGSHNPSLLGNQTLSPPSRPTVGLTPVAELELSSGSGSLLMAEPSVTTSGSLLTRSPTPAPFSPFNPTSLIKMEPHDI
# Method in brief: as §1
# ELK4 = target: T3, ELK4 (Homo sapiens, UniProt P28324-2 1-405); conditions: protein: recombinant; tags: N-terminal GST; dsDNA, one strand shown
# T3 sequence: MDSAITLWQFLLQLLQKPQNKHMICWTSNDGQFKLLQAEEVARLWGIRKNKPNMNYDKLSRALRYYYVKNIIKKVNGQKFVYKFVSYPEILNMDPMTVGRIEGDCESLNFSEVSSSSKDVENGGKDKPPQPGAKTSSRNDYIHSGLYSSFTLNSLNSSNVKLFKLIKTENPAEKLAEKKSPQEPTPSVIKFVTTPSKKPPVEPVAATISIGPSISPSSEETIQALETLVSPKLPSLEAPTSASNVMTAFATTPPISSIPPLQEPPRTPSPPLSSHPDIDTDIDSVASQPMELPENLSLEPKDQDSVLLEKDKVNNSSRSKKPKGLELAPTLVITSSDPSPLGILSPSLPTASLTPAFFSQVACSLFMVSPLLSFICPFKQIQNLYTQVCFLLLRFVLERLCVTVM
# Method in brief: as §1
# ETV2 = target: T4, ETV2 (Homo sapiens, UniProt O00321 1-342); conditions: protein: recombinant; tags: N-terminal GST; dsDNA, one strand shown
# T4 sequence: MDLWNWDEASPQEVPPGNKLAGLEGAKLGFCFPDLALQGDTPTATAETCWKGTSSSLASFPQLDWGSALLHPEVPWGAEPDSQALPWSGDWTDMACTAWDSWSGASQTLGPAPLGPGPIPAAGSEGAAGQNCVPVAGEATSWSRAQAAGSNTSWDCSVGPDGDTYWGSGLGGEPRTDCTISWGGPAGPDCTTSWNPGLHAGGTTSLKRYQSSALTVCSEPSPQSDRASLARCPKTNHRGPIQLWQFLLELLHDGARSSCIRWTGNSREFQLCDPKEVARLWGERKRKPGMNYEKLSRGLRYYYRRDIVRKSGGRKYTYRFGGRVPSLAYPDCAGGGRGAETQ
# Method in brief: as §1
# ELF3 = target: T5, ELF3 (Homo sapiens, UniProt P78545 1-371); conditions: protein: recombinant; tags: N-terminal GST; dsDNA, one strand shown
# T5 sequence: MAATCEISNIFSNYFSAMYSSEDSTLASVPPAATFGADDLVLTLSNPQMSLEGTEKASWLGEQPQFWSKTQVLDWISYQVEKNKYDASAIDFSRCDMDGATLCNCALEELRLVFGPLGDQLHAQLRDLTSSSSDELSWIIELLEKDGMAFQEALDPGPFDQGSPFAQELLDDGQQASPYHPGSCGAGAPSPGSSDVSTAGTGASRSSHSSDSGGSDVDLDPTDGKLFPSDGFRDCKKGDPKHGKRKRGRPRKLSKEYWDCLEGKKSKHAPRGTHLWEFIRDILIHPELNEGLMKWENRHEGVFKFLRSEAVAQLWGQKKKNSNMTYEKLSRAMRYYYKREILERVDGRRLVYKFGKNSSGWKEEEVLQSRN
# Method in brief: as §1
# CRX = CRX (Homo sapiens, UniProt O43186 1-299); conditions: protein: recombinant; tags: N-terminal GST; dsDNA, one strand shown
# Chain of CRX (O43186 whole entry): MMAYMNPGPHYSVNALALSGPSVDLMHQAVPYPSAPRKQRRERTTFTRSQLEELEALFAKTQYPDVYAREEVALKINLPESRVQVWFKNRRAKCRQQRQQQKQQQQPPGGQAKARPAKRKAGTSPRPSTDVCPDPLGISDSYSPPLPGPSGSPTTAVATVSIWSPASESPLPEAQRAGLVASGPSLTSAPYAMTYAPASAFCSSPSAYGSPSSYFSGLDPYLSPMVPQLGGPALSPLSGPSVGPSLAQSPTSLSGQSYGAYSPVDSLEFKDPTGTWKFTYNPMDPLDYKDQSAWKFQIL
# Method in brief: as §1
# ETV1 = ETV1 (Homo sapiens, UniProt P50549 1-477); conditions: protein: recombinant; tags: N-terminal GST; dsDNA, one strand shown
# Chain of ETV1 (P50549 whole entry): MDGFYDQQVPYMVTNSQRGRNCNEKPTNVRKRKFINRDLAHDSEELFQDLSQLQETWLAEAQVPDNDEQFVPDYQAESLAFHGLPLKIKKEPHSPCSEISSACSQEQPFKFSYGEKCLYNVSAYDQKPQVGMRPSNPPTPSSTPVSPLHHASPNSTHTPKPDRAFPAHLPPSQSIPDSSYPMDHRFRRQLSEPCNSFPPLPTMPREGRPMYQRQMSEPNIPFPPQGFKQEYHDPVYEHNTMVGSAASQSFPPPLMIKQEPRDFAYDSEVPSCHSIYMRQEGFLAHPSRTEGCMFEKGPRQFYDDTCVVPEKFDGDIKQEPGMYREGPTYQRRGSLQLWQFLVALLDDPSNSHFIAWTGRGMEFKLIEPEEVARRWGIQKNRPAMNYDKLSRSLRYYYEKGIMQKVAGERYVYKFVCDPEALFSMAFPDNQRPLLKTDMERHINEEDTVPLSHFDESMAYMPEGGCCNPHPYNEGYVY
# Method in brief: as §1
# ERF = target: T6, ERF (Homo sapiens, UniProt P50548 1-548); conditions: protein: recombinant; tags: N-terminal GST; dsDNA, one strand shown
# T6 sequence: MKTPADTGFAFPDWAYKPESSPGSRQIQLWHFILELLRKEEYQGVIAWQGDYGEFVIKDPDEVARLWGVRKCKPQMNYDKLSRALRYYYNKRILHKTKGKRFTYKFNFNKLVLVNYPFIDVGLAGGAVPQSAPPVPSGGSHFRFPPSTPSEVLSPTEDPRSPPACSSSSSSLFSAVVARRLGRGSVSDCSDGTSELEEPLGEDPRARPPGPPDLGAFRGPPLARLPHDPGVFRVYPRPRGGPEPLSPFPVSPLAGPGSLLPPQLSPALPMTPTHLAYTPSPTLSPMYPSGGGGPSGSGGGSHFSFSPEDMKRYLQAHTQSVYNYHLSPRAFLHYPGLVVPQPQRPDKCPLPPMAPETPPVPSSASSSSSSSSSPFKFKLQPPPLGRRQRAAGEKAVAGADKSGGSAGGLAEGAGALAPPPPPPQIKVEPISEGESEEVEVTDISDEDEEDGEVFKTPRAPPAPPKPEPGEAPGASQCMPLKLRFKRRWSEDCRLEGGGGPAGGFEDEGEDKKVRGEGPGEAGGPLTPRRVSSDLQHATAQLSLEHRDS
# Method in brief: as §1
# ETV3L = target: T7, ETV3L (Homo sapiens, UniProt Q6ZN32 1-361); conditions: protein: recombinant; tags: N-terminal GST; dsDNA, one strand shown
# T7 sequence: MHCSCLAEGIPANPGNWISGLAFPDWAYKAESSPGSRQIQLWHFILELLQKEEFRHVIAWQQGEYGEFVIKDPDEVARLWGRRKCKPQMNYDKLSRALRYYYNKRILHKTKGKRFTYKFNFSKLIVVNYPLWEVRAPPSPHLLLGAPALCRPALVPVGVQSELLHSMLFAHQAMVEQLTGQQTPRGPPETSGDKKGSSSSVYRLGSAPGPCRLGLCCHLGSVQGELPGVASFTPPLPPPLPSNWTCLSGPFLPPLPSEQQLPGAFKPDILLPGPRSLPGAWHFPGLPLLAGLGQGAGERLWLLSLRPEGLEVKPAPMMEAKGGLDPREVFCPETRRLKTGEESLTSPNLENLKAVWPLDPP
# Method in brief: as §1
# ETS2 = target: T8, ETS2 (Homo sapiens, UniProt P15036 1-469); conditions: protein: recombinant; tags: N-terminal GST; dsDNA, one strand shown
# T8 sequence: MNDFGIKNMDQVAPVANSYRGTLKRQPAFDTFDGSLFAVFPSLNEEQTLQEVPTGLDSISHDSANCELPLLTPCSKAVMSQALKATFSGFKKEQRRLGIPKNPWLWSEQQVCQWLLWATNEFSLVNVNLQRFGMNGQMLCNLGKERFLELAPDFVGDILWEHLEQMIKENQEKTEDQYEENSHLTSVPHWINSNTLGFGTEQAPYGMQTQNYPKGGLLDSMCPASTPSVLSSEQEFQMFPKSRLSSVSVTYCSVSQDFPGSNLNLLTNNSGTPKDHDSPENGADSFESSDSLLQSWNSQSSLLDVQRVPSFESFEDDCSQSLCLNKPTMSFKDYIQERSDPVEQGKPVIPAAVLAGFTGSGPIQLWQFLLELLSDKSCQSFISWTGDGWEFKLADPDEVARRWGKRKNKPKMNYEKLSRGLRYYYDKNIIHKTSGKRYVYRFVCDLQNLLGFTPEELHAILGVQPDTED
# Method in brief: as §1
# SPDEF = target: T9, SPDEF (Homo sapiens, UniProt O95238 1-335); conditions: protein: recombinant; tags: N-terminal GST; dsDNA, one strand shown
# T9 sequence: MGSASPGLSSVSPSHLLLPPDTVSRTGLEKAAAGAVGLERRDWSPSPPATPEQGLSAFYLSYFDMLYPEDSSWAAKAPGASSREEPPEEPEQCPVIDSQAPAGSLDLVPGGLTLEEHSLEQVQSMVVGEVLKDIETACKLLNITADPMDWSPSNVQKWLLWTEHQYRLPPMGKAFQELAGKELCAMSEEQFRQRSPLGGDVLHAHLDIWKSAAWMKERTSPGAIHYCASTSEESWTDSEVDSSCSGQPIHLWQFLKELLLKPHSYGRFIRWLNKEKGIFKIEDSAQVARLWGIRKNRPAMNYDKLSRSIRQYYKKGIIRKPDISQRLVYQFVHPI
# Method in brief: as §1
# ETV7 = target: T10, ETV7 (Homo sapiens, UniProt Q9Y603 1-341); conditions: protein: recombinant; tags: N-terminal GST; dsDNA, one strand shown
# T10 sequence: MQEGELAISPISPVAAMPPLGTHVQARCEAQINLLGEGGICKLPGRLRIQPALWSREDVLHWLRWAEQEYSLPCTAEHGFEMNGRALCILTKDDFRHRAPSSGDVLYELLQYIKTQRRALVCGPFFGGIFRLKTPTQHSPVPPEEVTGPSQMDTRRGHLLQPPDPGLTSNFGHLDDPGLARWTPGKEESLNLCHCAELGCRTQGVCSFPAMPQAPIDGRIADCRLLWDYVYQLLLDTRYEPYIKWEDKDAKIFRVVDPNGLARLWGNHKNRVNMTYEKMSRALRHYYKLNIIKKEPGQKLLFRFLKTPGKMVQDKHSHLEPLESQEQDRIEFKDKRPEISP
# Method in brief: as §1
# ELF5 = target: T11, ELF5 (Homo sapiens, UniProt Q9UKW6-2 1-255); conditions: protein: recombinant; tags: N-terminal GST; dsDNA, one strand shown
# T11 sequence: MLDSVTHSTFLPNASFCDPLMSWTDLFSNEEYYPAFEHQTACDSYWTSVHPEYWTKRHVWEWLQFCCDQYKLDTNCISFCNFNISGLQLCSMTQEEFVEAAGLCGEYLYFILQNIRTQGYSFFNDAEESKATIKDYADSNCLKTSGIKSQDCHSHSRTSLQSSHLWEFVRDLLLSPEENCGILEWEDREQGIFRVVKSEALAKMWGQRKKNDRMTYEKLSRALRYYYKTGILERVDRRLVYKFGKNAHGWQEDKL
# Method in brief: as §1
# ETV3 = target: T12, ETV3 (Homo sapiens, UniProt P41162-2 1-143); conditions: protein: recombinant; tags: N-terminal GST; dsDNA, one strand shown
# T12 sequence: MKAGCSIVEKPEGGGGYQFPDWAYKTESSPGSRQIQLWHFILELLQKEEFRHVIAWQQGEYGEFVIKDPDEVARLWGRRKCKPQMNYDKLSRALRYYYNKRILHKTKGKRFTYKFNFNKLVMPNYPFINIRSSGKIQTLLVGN
# Method in brief: as §1
# ETV6 = ETV6 (Homo sapiens, UniProt P41212 1-452); conditions: protein: recombinant; tags: N-terminal GST; dsDNA, one strand shown
# Chain of ETV6 (P41212 whole entry): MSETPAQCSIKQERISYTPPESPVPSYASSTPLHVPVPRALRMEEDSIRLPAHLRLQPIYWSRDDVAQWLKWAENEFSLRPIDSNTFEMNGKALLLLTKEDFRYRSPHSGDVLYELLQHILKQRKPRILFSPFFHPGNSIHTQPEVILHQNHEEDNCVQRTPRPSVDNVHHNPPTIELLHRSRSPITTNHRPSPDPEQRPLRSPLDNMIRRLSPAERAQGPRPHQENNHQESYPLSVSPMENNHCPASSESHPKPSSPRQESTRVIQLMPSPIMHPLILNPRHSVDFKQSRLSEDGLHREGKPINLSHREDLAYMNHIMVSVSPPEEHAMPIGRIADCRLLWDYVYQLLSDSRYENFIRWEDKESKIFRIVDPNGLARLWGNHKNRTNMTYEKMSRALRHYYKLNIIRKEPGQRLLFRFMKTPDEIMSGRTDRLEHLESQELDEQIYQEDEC
# Method in brief: as §1
sequence,measurement,setting,value
TCCATA,binding signal,FEV,"1.21 fold enrichment (6-mer frequency, TF over GST control)"
same,binding signal,ETV5,"1.3 fold enrichment (6-mer frequency, TF over GST control)"
same,binding signal,HSF1,"1.44 fold enrichment (6-mer frequency, TF over GST control)"
same,binding signal,SPIC,"1.3 fold enrichment (6-mer frequency, TF over GST control)"
same,binding signal,ELF4,"1.2 fold enrichment (6-mer frequency, TF over GST control)"
same,binding signal,ELK4,"1.25 fold enrichment (6-mer frequency, TF over GST control)"
same,binding signal,ETV2,"1.19 fold enrichment (6-mer frequency, TF over GST control)"
same,binding signal,ELF3,"1.11 fold enrichment (6-mer frequency, TF over GST control)"
same,binding signal,CRX,"1.48 fold enrichment (6-mer frequency, TF over GST control)"
same,binding signal,ETV1,"1.32 fold enrichment (6-mer frequency, TF over GST control)"
same,binding signal,ERF,"1.37 fold enrichment (6-mer frequency, TF over GST control)"
same,binding signal,ETV3L,"1.27 fold enrichment (6-mer frequency, TF over GST control)"
same,binding signal,ETS2,"1.25 fold enrichment (6-mer frequency, TF over GST control)"
same,binding signal,SPDEF,"1.27 fold enrichment (6-mer frequency, TF over GST control)"
same,binding signal,ETV7,"1.14 fold enrichment (6-mer frequency, TF over GST control)"
same,binding signal,ELF5,"1.22 fold enrichment (6-mer frequency, TF over GST control)"
same,binding signal,ETV3,"1.22 fold enrichment (6-mer frequency, TF over GST control)"
same,binding signal,ETV6,"1.27 fold enrichment (6-mer frequency, TF over GST control)"
